In all, about 390,000 compounds went through this assay and about 150 (0.038%) were called active. Entries that show only a call come without a potency. Another 3% or so got no clear call; they are omitted. Calls follow the shape of the dose curve; as a rule, active = well fitted inhibition curve with a large enough effect; inconclusive = small, poorly fitted or top-dose-only effect; inactive = no such curve, though single readings can be large or run the other way. Many of the other results were omitted from the sample, so actives are more common in it than they were.
molecular target: Regulator of G-protein signaling 4 (Homo sapiens) (UniProt P49798); assay: Inhibitors of Regulator of G Protein Signaling (RGS) 4: qHTS; settings: Transcreener GDP fluorescence polarization, RGS4-accelerated GTP hydrolysis; series mostly up to 114 µM; also: nearly all actives have a fitted effect of over 75% in size
Sequence (P49798 whole entry, looked up): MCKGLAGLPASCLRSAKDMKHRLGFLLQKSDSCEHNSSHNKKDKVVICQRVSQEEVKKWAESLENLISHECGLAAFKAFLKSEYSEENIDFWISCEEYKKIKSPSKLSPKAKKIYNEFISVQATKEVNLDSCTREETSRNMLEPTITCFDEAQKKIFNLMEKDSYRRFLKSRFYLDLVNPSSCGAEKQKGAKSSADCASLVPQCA
How it was run: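 MLSMR compounds (23 nl, pin-transferred) preincubated 10 min at room temperature with a 500nM (2x) first reagent, then RGS4 at 900nM (2x) plus Transcreener GDP mix added; fluorescence polarization (620/688 nm) read before and after 90 min at 30 °C.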

Row | Structure (SMILES) | Potency
1 | CCC(=O)Nc1cccc(C(=O)OCc2cc(=O)n3nc(CC)sc3n2)c1 | inactive
2 | Cc1c(CCNC(=O)c2ccc(C(F)(F)F)cc2)sc2nc(-c3ccc(F)cc3)nn12 | inactive
3 | COc1cccc(N=C2SC(C(=O)Nc3cccc(Cl)c3)CC(=O)N2C)c1 (stereo not given) | inactive
4 | CCNS(=O)(=O)c1ccc(NC(=O)CSc2nc(-c3ccco3)cc(C(F)(F)F)n2)cc1 | inactive
5 | Cc1cccc(-n2c(SCC(N)=O)nc3c(oc4ccccc43)c2=O)c1 | inactive
6 | O=C1CC(c2ccccc2)CC2=C1C(c1ccco1)n1nc(C(F)(F)F)nc1N2 (stereo not given) | inactive
7 | Cc1ccc(-c2cn3c(n2)sc2cc(C(=O)NCCCc4ccccc4)ccc23)cc1 | inactive
8 | CC1CCCCN1S(=O)(=O)c1ccc(F)c(C(=O)Nc2ccccc2C(F)(F)F)c1 (stereo not given) | inactive
9 | O=C(Nc1cc(C(F)(F)F)ccc1Cl)c1ccc2c(c1)CCN2S(=O)(=O)c1ccccc1 | inactive
10 | CCN(CC)CCNC(=O)c1cc2c(=O)oc3ccc(C)cc3c2s1 | inactive
11 | COc1ccc(CCn2c3c(c(=O)[nH]c2=S)CN(C(C)C)CN3)cc1OC | inactive
12 | COc1ccccc1CNC(=O)Cn1nc(C)c2nn(-c3ccc(Cl)cc3)c(C)c2c1=O | inactive
13 | Cc1ccc(N(C)C(=O)C2CCN(S(=O)(=O)c3ccc4c(c3)CCCN4C(=O)C3CCC3)CC2)cc1 | inactive
14 | COc1ccc2ncc3c(-c4ccc(C)c(C)c4)nn(CC(=O)NC4CCCC4)c3c2c1 | inactive
15 | O=C(NCCc1ccccc1)c1ccc2c(c1)N(Cc1ccc(F)cc1)C(=O)c1ccccc1S2(=O)=O | inactive
16 | CN1C(=O)c2[nH]nc(-c3ccc(F)cc3)c2C1c1ccccn1 (stereo not given) | inactive
17 | Cn1c(C(=O)N2CCC(C(=O)N3CCN(c4ccccc4)CC3)CC2)cc2sccc21 | inactive
18 | COc1cccc(CNC(=O)c2ccc3c(c2)N(Cc2ccc(C(F)(F)F)cc2)C(=O)c2ccccc2S3)c1OC | inactive
19 | Cc1cc(OCC(=O)Nc2ncn[nH]2)c(C)c(C)c1Br | inactive
20 | O=C(CSCc1cnn(-c2ccccc2)c1-n1cccc1)NCc1ccccc1Br | inactive
21 | COc1ccc(-c2c(C)c3ccc(O)c(CN4CCCC4)c3oc2=O)cc1OC | inactive
22 | O=S(=O)(c1cccc(C(F)(F)F)c1)N1CCN(c2nc(-c3cccs3)nc3ccccc23)CC1 | inactive
23 | COc1ccc(CNC(=O)Cn2nnc(-c3ccccc3F)n2)cc1 | inactive
24 | CC(C)CC(NS(=O)(=O)c1ccc2c(c1)oc(=O)n2C)C(=O)NCc1ccccc1Cl (stereo not given) | inactive
25 | O=S(=O)(NCC(c1ccccc1)N1CCc2ccccc21)c1ccccc1 (stereo not given) | inactive
26 | Cc1cccc(NC(=O)CSc2ncc(-c3ccccc3)[nH]2)c1C | inactive
27 | CCS(=O)(=O)N(C)[C@@H]1c2cc(C#N)ccc2OC(C)(C)[C@H]1O | inactive
28 | C=Cc1ccc(Cn2c(C(=O)O)c(CNC3CCCC3)c3ccc(C)cc32)cc1 | inactive
29 | COc1ccc(OC)c(-n2nnc3c(sc4nc(C)c(Br)c(C)c43)c2=O)c1 | inactive
30 | CSc1nc(Nc2ccc(F)cc2)cc(-c2ccccc2)n1 | inactive

From PubChem BioAssay AID504845 (National Center for Advancing Translational Sciences (NCATS), 2011)
